How the values were obtained:
Assay in all cases: PBM binding z-score (relative to random genomic background probes); higher = stronger binding; sequences stand for … in GC…GCGATTGACAGCGTAGAATGAAGG
[1] = system: RARb homodimer (NR concentration 270 nM)
How it was run: (§1)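 For binding z-scores, the reference was random background probes on custom Agilent 4×180K protein-binding microarrays. These arrays were incubated 1 h with ligand-free nuclear receptor dimers in PBS pH 7.4, 2% milk, 0.02% Triton X-100, 1 mM DTT, 0.2 mg/mL BSA and 0.4 mg/ml salmon testes DNA. Fluorescence was scanned after antibody detection of each partner (one per run) and regression-normalized.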

[2] = system: RARg:RXRa (NR concentration 270 nM, RXRa partner concentration 90 nM)
How it was run: as §1

[3] = system: RARg homodimer (NR concentration 270 nM)
How it was run: as §1

[4] = system: RXRa DBDmut IVT, anti-RXR (DBD mutation: RXRa K156A/R161A, NR concentration 90 nM)
How it was run: as §1

[5] = system: RXRa homodimer (NR concentration 180 nM)
How it was run: as §1

[6] = system: THRa:RXRa (NR concentration 90 nM, RXRa partner concentration 90 nM)
How it was run: as §1

[7] = system: THRa homodimer (NR concentration 90 nM)
How it was run: as §1

[8] = system: VDR homodimer (NR concentration 270 nM)
How it was run: as §1

Row | Sequence | PBM binding z-score [1] | PBM binding z-score [2] | PBM binding z-score [3] | PBM binding z-score [4] | PBM binding z-score [5] | PBM binding z-score [6] | PBM binding z-score [7] | PBM binding z-score [8]
1 | ATATGTAGGTTGTCGGGTCATTCAGTTTGCGCAT | 2.51 | 2.24 | 1.66 | 1.31 | 2.44 | 3.2 | 3.12 | 4.2
2 | GGAACCAGGGCAAGTTGATAGCAGAGTTTGATGG | 1.71 | 1.17 | 1.52 | 1.85 | 0.254 | 1 | 1.21 | 0.898
3 | AGTCGAAGTTCAGGACGAGGTAACGTAAAGCACG | 1.36 | 2.55 | 1.89 | 1.42 | 1.28 | 3.25 | 1.62 | 0.996
4 | AATACAGGGTCATCGTAGGGCAGAGTACGCACAG | 3.67 | 6.04 | 5.73 | 3.64 | 7.22 | 4.59 | 1.42 | 3.02
5 | ATCTCTCGGTAACCAAGTTCAGTGAATGCCGAAC | 1.51 | 0.706 | 0.621 | 0.703 | 0.383 | 0.98 | 0.603 | 2.26
6 | TCTATTAGTTGAAGGCCAACCGACGAGTCCGTTT | 0.914 | 0.229 | 0.415 | 1.59 | 0.648 | 0.129 | 0.372 | 1.35
7 | GCTCGGATGACAAGGTCAGAGCTTTGTCCGTAGA | 2.57 | 2.42 | 2.02 | 0.22 | 2.15 | 2.5 | 1.09 | 0.292
8 | TCTAGTTGGTCACGGAGGTCATACACGACGGGTA | 4.18 | 4.45 | 4.21 | 1.16 | 4.65 | 3.5 | 2.17 | 3.53
9 | CAGCCTAGATCAGGGCCAGTATAGGAGGAACGTT | -0.147 | -0.262 | -0.227 | -0.728 | -0.559 | -0.634 | -0.417 | -0.384
10 | CGAGCTAGGTCAAGGACAGTGAATCTCCGCACGC | 2.95 | 3.8 | 4.67 | 1.27 | 2.28 | 3.02 | 1.62 | -0.0669
11 | CCTACTGCGCCAAGGTCATTGATCAGTCAAAGCA | 3.46 | 3.72 | 2.98 | 2.48 | 3.42 | 3.54 | 3.12 | 4.13
12 | CGAACTAGGTCGGAACAGGACAGTGAAGGATGAT | 0.127 | 0.399 | 0.643 | -0.112 | 0.169 | 1.89 | -0.442 | -0.102
13 | GCGACTGGGGCATCAGCAGGTTACCAAAACTTAA | 1.16 | 0.879 | 0.0539 | -0.286 | 0.238 | 1.19 | 0.0193 | -0.326
14 | CCAGACAGGTGAAAGTTAACTCAGTCTGGTACGC | 0.569 | 0.669 | 0.306 | -0.00485 | 1.2 | 0.251 | -0.579 | -0.235
15 | CGAACTAGGTCAACCAGGACAGTGAATACATTGA | 3.24 | 4.4 | 5.25 | 1.8 | 2.99 | 3.53 | 1.82 | 1.85
16 | CCTAGTTGGTCCGGAGGTCACACACCGGATATGA | 3.85 | 4.35 | 3.68 | 0.525 | 4.56 | 3.62 | 2.86 | 2.79
17 | ACTAGGAGGCCAAGGGTCACTCAAGATTAGTCCG | 3.93 | 4.72 | 4.05 | 0.5 | 4.48 | 2.63 | 0.41 | 1.51
18 | TCGAGTAGGTTACCGATGGGGCATTCAGCTTTCT | 0.462 | 1.47 | 0.276 | 0.165 | 0.626 | 0.0793 | -0.771 | -0.757
19 | ACTTACGGATCAACGAGGTTATAGCACGCGTATA | 0.98 | 0.642 | 0.684 | 0.778 | 1.46 | 1.83 | 0.943 | 1.39

Row | Sequence | PBM binding z-score [1] | PBM binding z-score [2] | PBM binding z-score [3] | PBM binding z-score [4] | PBM binding z-score [5] | PBM binding z-score [6] | PBM binding z-score [7] | PBM binding z-score [8]
20 | CATACAGGGTCAGCTAGGCCAGAGAAGGGACGGC | 3.35 | 4.63 | 5.1 | 1.74 | 4.46 | 2.99 | 0.568 | 1.67
21 | ATCGAAAGGTCGTGAGGTGAGTAGACAGAAAGGC | 2.99 | 4.61 | 3.94 | 1.15 | 5.39 | 3.28 | 1.3 | 0.659
22 | TTACCAAGGGGAGCTGAGGTCGTTGATCCAACTC | 0.704 | 0.0282 | -0.439 | 0.656 | 0.726 | 3.71 | 1.49 | 1.86
23 | TCTTGTAGATAAGCAGGTTAAGAAAGCTGGCCAA | -0.166 | -0.153 | -0.231 | 0.319 | 0.245 | 0.129 | -0.622 | -0.0851
24 | GGAACGAGGGCAAAGATGATAGCATCTGTCGACG | 0.55 | 1.1 | 1.59 | 2.33 | 1.02 | 0.506 | -0.734 | 0.578
25 | GCTGTTAGGTCAGGTTGGTCAGCTAACGGGTACG | 3.34 | 3.03 | 4.11 | 0.92 | 1.42 | 2.84 | 1.69 | 0.688
26 | CCTTACGGGGCACTCCAGGTTATAGCATCGGAGT | 0.528 | 0.714 | 0.823 | -0.513 | 0.523 | 3.58 | -0.229 | 0.0884
27 | CCACACAGGTGAAAGGTAACTCAGTCTGGTACGC | 1.05 | 1.5 | 0.76 | 0.262 | 2.32 | 1.06 | 0.165 | -0.208
28 | TCGCGTAGGTTAGGGGCATTCAGAATGGCGTCGA | 0.811 | 0.412 | 0.26 | 0.518 | 0.821 | 0.842 | 0.102 | 0.649
29 | TTACCAAGGTGTAGGTCGTTGATCCCTCTGTAGA | 0.426 | 0.051 | -0.436 | -0.0196 | 0.497 | 0.442 | 0.121 | 0.0922
30 | TAGCCTAGGTCATGCGGGGCAGTATAGTGTCGGC | 3.26 | 4.01 | 4.41 | 0.368 | 3.22 | 3.56 | 1.08 | 1.5
31 | CCAGACAGGTGAGAAGGTAACTCACCCTCGATTA | 0.972 | 0.89 | 0.67 | 0.134 | 0.806 | 0.55 | 0.193 | -0.0144
32 | GCTAGTTGATCAGTAAAAGGTCACACACCGGTCG | 4.9 | 5.1 | 4.68 | 0.532 | 5.54 | 3.45 | 1.59 | 1.8
33 | CCTACTGGGCCACGACAGGTCATTGATTCAGTGA | 2.31 | 1.95 | 1.52 | -0.438 | 1.56 | 2.74 | 0.324 | 0.706
34 | TCATATAGGTAAGTGCTAGGTGAAAGTCCGATCT | 0.823 | 0.114 | 0.186 | 1.23 | 0.629 | 0.873 | 0.473 | 0.173
35 | GCTGGGAGGACAAGGTCAGAGCTTTGTCCGTAGA | 3.21 | 3.33 | 3.55 | 0.766 | 2.49 | 3.31 | 1.8 | 0.796
36 | TCAAGCAGGCCAGAGGGTCACTCAAGAGGTACGG | 2.73 | 2.61 | 2.21 | 0.592 | 2.67 | 1.68 | -0.21 | 0.557
37 | CCGACTGCGGCATAAGGTTACCATAAGCCAGCCC | 0.92 | 0.306 | 0.391 | 0.104 | 0.766 | 2.11 | 1.49 | -0.279
